GPR151 activ: activators of human GPR151. Q8TDV0. PathHunter beta-arrestin GPR151 cells, luminescence. activation, % at 11.2 µM. 650,000 tested, 1% active; in the data active = activation above about 4.9%
Target sequence (Q8TDV0 whole entry, looked up): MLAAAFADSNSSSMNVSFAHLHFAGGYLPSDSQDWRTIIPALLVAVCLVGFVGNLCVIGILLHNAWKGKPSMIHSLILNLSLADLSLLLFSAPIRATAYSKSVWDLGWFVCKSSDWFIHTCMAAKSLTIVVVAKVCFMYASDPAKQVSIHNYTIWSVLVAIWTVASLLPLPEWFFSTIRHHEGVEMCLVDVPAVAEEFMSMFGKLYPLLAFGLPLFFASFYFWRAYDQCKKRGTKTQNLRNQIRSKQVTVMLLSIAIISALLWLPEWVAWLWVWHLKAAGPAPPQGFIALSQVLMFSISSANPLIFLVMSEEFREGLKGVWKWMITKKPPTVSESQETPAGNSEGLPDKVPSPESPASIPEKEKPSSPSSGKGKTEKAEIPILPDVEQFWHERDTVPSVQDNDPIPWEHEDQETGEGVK
MITF inh: inhibitors of human MITF | AlphaScreen MITF homodimerization, bead proximity signal | AID 1259374 | O75030 | inhibition, % at 2.6 µM | 650,000 tested, 0.91% active; in the data active = inhibition above about 50%
FBW7 act: activators of human E3 ligase FBW7; normalized activity (activation), % at 26.1 µM; 650,000 tested, 0.13% active; Q969H0; AlphaScreen FBW7–phospho-cyclin E peptide binding, activator screen; AID 1259310; in the data active = normalized activity above about 1.9%;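 also: purified mutant Fbw7 with reduced substrate affinity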
TEAD-YAP inh: TEAD-YAP interaction inhibition. 640,000 tested, 1.4% active. inhibition, % at 9.12 µM. AID 1259422. HEK-TIYL cells, TEAD-Gal4/YAP UAS-luciferase luminescence; in the data active = inhibition above about 32%
Large screens that a line does not name were inactive. Sampled rows, rich in hits. Any-hit rate of the full collection: about 3.5%.

Cc1cccc(NC(c2ccc3c(c2)OCO3)c2ccc3cccnc3c2O)n1 (stereo unspecified)	TEAD-YAP inh 80
O=C(Nc1cccc2cnccc12)c1cccc(S(=O)(=O)N2CCCCCC2)c1	TEAD-YAP inh 38
COc1ccccc1Nc1nc(C2(C)CC(CC(C)C)C(=O)O2)cs1 (stereo unspecified)	TEAD-YAP inh 55
COc1cc(/C=N/n2cnnc2)ccc1OCc1cccc(C(=O)O)c1	TEAD-YAP inh 78
CCOCc1cc(CN2CCOCC2)c(O)c2ncccc12	MITF inh 86
CCCCN(C)C1CCN(C(=S)Nc2ccc(OC)cc2)CC1	none
Cc1nnc(N/N=C/c2ccc(Cl)c([N+](=O)[O-])c2)n1N	none
CC(C)n1cnc2c(NCc3cccc(C(F)(F)F)c3)nc(NCc3cccnc3)nc21	TEAD-YAP inh 40.2
OCc1nc2ccc(Cc3ccc4nc(CO)[nH]c4c3)cc2[nH]1	none
COCCNc1nc(-c2ccccc2)nc2ccccc12	none
Nc1ccc2c(c1)OC1(CCCC1)O2	TEAD-YAP inh 94
Cc1nc(SCC(=O)Nc2cc(C(N)=O)cc(C(N)=O)c2)c2c(C)c(C)sc2n1	FBW7 act 16
CN(Cc1ccccc1)S(=O)(=O)c1cc(C(=O)Nc2ccc(Br)cc2)ccc1F	TEAD-YAP inh 40.8
O=C1CC(NCCCCO)C(=O)N1c1ccc(Br)cc1 (stereo unspecified)	none
O=C(Nc1ccc2c(c1)OCCO2)c1cc(Br)cc(Br)c1I	TEAD-YAP inh 47
CN(C)CCNC(=O)c1ccc(S(=O)(=O)c2ccc(Br)cc2)c([N+](=O)[O-])c1	TEAD-YAP inh 55
COc1ccc(C(=O)C[n+]2cccc3cc(OC)ccc32)cc1	TEAD-YAP inh 52.9
COc1ccc(/C=C(\NC(=O)c2ccc(C)cc2)C(=O)NCc2ccco2)cc1	none
CC(=O)Oc1ccc2c(=O)c(-c3ccc4c(c3)OCCO4)c(C)oc2c1	none
CCc1ccc(CNc2nc(C)c(-c3ccn(CCN4CCOCC4)n3)s2)o1	none
COc1ccc(NCC2CCCCC2)cc1OC	none
Cc1ccc(S(=O)(=O)Nc2cc3c4c(oc3cc2C)CCCC4=O)cc1	none
Cc1ccc(-c2cccc3cnc(Nc4cccc(C(=O)N5CCCC5)c4)nc23)cn1	none
c1ccc(Nc2nc(N3CCCCC3)c3ccccc3n2)cc1	TEAD-YAP inh 42
O=C(Oc1c(Br)cc(Cl)c2cccnc12)N1CCCCC1	none
O=C(NC1CCCCC1)c1ccc(Sc2ccc(F)cc2)c([N+](=O)[O-])c1	none
CCCOC(=O)C1=C(C)NC2=C(C(=O)CC(c3ccc(OC)c(OC)c3)C2)C1c1ccccc1F (stereo unspecified)	TEAD-YAP inh 41
CCCC(=O)Nc1ccc(Nc2nc(C)cc(N3CCOCC3)n2)cc1	none
CCOc1cc(CN2CCCCC2)ccc1OC	none
Cc1ccc(/C=N/NC(=O)COc2ccccc2C)cc1	TEAD-YAP inh 50
CC(C)CC(=O)NC(c1ccc2c(c1)OCO2)c1ccc2cccnc2c1O (stereo unspecified)	TEAD-YAP inh 84
CNC(=O)c1ccccc1Nc1cc(Nc2ccc(N3CCN(C)CC3)cc2OC)ncc1C(F)(F)F	TEAD-YAP inh 85.2
Cc1ccc(CS(=O)(=O)CC2Nc3ccc(C(=O)N4CCN(c5cccc(C(F)(F)F)c5)CC4)cc3NC2=O)cc1 (stereo unspecified)	none
CC(C)c1ccc(/C=C2/NC(=O)N(Cc3ccc(F)cc3)C2=O)cc1	none
CC(C)COc1cccc(OCC(=O)OC2CCS(=O)(=O)C2)c1 (stereo unspecified)	none
COC(=O)c1ccc(C)c(NS(=O)(=O)c2ccc(OC)c(Cl)c2)c1	TEAD-YAP inh 41
COc1cccc(CC(=O)N2CCC3(CC2)OCc2ccccc2O3)c1	none
CN(C)c1cc2c(c(N(C)C)c1)C(=O)c1ccccc1C2=O	MITF inh 54.2
O=C(CN(C(=O)c1csnn1)C1CCCC1)NCCc1ccccc1	none
CC1CCCCN1S(=O)(=O)c1ccc(NC(=O)CSc2nc3ccccc3o2)cc1 (stereo unspecified)	none
O=C(O)c1cccc(N/N=C/c2cc(Br)cs2)c1	TEAD-YAP inh 38
Cc1ccc(Nc2nc(N3CCOCC3)c3ccccc3n2)cc1	none
CCOc1nc(Nc2ccc(I)cc2C)nc(NC2CCCCC2)n1	none
CCOc1ccc(NC(=O)c2ccc(F)c(S(=O)(=O)N(CC)CC)c2)cc1	TEAD-YAP inh 36.8
Cc1ccccc1N1C(=O)c2ccc(C(=O)OCC(=O)N3C(C)CCCC3C)cc2C1=O (stereo unspecified)	none
O=[N+]([O-])c1ccc2[nH]c(O)c(N=Nc3ccc(S(=O)(=O)O)cc3)c2c1	MITF inh 60
O=C(O)c1cccc2c1NC(c1ccccc1[N+](=O)[O-])C1CC=CC21 (stereo unspecified)	MITF inh 67
COc1ccc(C(=O)n2nc(N)c3cc4ccc(C)cc4nc32)cc1	none
O=C(Nc1ccc2c(c1)OC(F)(F)O2)c1cc([N+](=O)[O-])ccc1Cl	TEAD-YAP inh 68
Cc1cnc(NC(=O)CN2CCN(c3ccccn3)CC2)s1	TEAD-YAP inh 65
CCOC(=O)c1sc(NC(=O)CSc2nnc(CNC(=O)Cc3ccccc3)n2-c2ccccc2OC)c(C(=O)OCC)c1C	none
CC(=O)N(C)C1=C(N2CCCC2)C(=O)c2ccccc2C1=O	TEAD-YAP inh 94
O=C(C1CCN(Cc2ccccc2O)CC1)N1CCc2ccccc2C1	none
CCC(=O)NC(c1ccccc1)c1ccc2cccnc2c1O (stereo unspecified)	TEAD-YAP inh 81.8
COc1ccccc1-c1c(C(F)(F)F)oc2cc(OC(=O)N3CCOCC3)ccc2c1=O	TEAD-YAP inh 52
CCOC(=O)c1c(NC(=O)C2C3C=CC(C3)C2(C)C(=O)O)sc2c1CCCC2 (stereo unspecified)	MITF inh 60, TEAD-YAP inh 40
O=C(Nc1nc2c(s1)CCCC2)c1cc(Cl)sc1Cl	TEAD-YAP inh 49
COc1ccccc1N1CCN(Cc2cc([N+](=O)[O-])c(O)c3ncccc23)CC1	none
O=C(Nc1nonc1-c1nc2ccccc2n1Cc1c(F)cccc1Cl)c1ccccc1Cl	TEAD-YAP inh 65
COc1ccc(C(=O)/C=C/Nc2cccc(O)c2)cc1	TEAD-YAP inh 87
OCc1cccc(-c2cnn3c(N4CCC[C@H]4CO)ccnc23)c1	TEAD-YAP inh 66
O=C(OCC(=O)C12CC3CC(CC(C3)C1)C2)C1COc2ccccc2O1 (stereo unspecified)	none
O=C(NC(=S)NCc1ccco1)c1ccccc1I	none
COc1ccc(C(=O)COc2cccc3cccnc23)cc1[N+](=O)[O-]	none
COC(=O)C1=CN(Cc2ccc(F)cc2)C=C(C(=O)OC)C1c1ccccc1OC(C)C	FBW7 act 5.0
COC(=O)c1c(C)oc2ccc(NS(=O)(=O)c3ccc(Cl)cc3)cc12	none
Cc1ccccc1C(=O)Nc1ccc2nc(NC(=O)c3ccccc3C)sc2c1	TEAD-YAP inh 54.9
O=C(O)CCCn1c(=O)oc2ccccc21	none
CCOc1ccc(S(=O)(=O)N2c3ccccc3CC2C)cc1 (stereo unspecified)	TEAD-YAP inh 52.4

Screening results deposited in PubChem by The Scripps Research Institute Molecular Screening Center.
